Data published in PubChem BioAssay (EPA / NIEHS).
“And” between values parts separate entries of the source, which are not always exact repeats. Equal values may be shown once. Inconclusive results are not listed. The source made the active and inactive calls. The calls were made as follows, unless noted: active = hit-call score of the fitted dose curve at least 0.9, where 1 is the maximum; inconclusive = response in the unintended direction; inactive = score below 0.9.

Columns and labels:
[1] = target: human Esterase Plasma (ES), BCHE (gene 590) (UniProt P06276); experiment: NVS_ENZ_hES: NovaScreen (NVS) Enzymatic Assay for human Esterase Plasma (ES) (AID 2283157)
Chain of human Esterase Plasma (ES), BCHE (gene 590) (P06276 whole entry, looked up): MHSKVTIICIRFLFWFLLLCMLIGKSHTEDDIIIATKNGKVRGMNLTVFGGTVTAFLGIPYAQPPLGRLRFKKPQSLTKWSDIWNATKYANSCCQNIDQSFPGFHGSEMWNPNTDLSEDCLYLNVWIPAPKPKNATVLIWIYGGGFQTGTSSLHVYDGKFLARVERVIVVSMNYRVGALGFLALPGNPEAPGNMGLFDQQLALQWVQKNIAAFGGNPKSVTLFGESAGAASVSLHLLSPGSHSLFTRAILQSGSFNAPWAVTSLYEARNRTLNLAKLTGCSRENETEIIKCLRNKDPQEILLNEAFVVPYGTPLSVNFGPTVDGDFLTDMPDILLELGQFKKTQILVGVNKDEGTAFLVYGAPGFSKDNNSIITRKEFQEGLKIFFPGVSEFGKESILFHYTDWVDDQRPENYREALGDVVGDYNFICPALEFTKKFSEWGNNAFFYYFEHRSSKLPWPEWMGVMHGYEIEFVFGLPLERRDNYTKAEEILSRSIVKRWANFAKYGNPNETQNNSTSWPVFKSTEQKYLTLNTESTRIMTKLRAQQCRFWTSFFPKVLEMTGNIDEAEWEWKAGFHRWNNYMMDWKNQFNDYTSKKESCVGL
Method in brief: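 Cell-free enzyme assay using esterase extracted from human plasma; colorimetric absorbance read 0.25 hour after dosing. Single-concentration duplicate screen at 25 uM, then concentration-response up to 50 uM; loss of signal scored against DMSO baseline.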

[2] = target: human Thromboxane A2 Receptor (TXA2), TBXA2R (gene 6915) (UniProt P21731); experiment: NVS_GPCR_hTXA2: NovaScreen (NVS) G Protein-Coupled Receptor Assay for human Thromboxane A2 Receptor (TXA2) (AID 2283282);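 also: actives reduce bound radioligand signal relative to DMSO baseline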
Chain of human Thromboxane A2 Receptor (TXA2), TBXA2R (gene 6915) (P21731 whole entry, looked up): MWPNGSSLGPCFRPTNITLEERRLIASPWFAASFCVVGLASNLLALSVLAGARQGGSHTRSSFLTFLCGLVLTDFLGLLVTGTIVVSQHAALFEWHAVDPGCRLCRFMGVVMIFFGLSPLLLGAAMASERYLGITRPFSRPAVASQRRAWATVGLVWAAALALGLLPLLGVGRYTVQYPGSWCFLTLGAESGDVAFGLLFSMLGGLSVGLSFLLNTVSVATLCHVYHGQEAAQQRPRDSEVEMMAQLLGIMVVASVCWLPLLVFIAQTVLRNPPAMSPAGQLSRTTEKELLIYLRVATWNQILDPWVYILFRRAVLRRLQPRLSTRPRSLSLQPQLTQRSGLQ
Method in brief: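 Human platelet-derived receptor preparation incubated with test chemical and radiolabelled ligand for 1 hour, cell-free. Bound label was separated by filtration and counted; displacement relative to DMSO controls gave activity, screened at 25 uM, then titrated.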

[3] = target: human Beta-secretase (BACE), BACE1 (gene 23621) (UniProt P56817); experiment: NVS_ENZ_hBACE: NovaScreen (NVS) Enzymatic Assay for human Beta-secretase (BACE) (AID 2283140);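 also: hits are inhibitors that reduce fluorescent substrate signal versus DMSO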
Chain of human Beta-secretase (BACE), BACE1 (gene 23621) (P56817 whole entry, looked up): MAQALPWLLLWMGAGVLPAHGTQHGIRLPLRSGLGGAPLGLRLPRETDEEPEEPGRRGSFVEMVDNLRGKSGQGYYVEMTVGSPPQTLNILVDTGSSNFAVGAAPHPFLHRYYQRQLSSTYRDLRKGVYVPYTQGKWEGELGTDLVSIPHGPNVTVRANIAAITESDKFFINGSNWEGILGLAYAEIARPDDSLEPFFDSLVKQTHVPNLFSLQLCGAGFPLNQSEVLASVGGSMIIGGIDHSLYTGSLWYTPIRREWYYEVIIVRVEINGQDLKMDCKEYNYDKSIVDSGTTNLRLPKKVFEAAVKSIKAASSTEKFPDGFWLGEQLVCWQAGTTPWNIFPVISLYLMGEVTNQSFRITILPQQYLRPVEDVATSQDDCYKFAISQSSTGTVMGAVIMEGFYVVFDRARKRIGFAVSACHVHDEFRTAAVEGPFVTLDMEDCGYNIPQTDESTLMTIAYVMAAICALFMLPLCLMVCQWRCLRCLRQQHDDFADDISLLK
Method in brief: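 Compounds were first tested in duplicate at 25 uM, then actives in concentration series, against recombinant BACE1 from SF9 cells. Enzyme activity was measured by fluorescence intensity 1 hour after dosing, with DMSO as negative control.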

[4] = target: Sodium channel protein type 1 subunit alpha (Rattus norvegicus) (UniProt P04774); experiment: NVS_IC_rNaCh_site2: NovaScreen (NVS) Ion Channel Assay for rat Sodium Channel, Site 2 (NaCh) (AID 2283322);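 also: hit means loss of radioligand binding signal relative to DMSO so AC50 marks displacement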
Method in brief: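 Membranes: rat forebrain. Format: competitive radioligand displacement, filter separation, scintillation readout, 1 h exposure. Primary screen in duplicate at 25 uM; actives retested in concentration series.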

[5] = target: Glucocorticoid receptor (Homo sapiens) (UniProt P04150); experiment: NVS_NR_hGR: NovaScreen (NVS) Nuclear Receptor Binding Assay for human Glucocorticoid Receptor (GR) (AID 2283363);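 as to AC50: activity is loss of specific radioligand binding signal relative to DMSO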
Chain of Glucocorticoid receptor (Homo sapiens) (P04150 whole entry, looked up): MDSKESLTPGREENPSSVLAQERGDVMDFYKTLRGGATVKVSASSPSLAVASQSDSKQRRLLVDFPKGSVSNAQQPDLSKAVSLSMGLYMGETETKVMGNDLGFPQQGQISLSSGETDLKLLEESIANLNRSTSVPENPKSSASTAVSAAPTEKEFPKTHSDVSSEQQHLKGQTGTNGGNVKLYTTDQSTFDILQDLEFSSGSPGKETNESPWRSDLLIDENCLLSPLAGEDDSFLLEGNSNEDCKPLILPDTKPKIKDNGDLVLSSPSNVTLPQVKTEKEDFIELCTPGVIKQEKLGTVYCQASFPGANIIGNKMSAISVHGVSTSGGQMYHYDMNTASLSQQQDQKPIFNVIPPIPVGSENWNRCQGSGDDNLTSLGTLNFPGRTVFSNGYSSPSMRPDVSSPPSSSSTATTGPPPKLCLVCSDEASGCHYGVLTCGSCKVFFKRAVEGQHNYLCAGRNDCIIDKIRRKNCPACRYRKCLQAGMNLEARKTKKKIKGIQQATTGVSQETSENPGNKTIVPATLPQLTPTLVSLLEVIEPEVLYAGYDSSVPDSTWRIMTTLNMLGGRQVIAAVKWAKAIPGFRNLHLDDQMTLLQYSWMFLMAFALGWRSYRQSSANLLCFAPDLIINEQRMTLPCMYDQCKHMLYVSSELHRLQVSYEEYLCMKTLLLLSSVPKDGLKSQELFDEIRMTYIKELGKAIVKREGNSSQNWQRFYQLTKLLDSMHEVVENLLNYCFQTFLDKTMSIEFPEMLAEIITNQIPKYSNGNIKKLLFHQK
Method in brief: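 Cell-free radioligand binding with extracted receptor protein, read by filter-based scintillation counting 16 hours after dosing. Loss of specific signal versus DMSO baseline was scored. Primary screen ran in duplicate at 25 uM; actives were followed up in concentration series.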

[6] = target: human Norepinephrine Transporter (NET), SLC6A2 (gene 6530) (UniProt P23975); experiment: NVS_TR_hNET: NovaScreen (NVS) Transporter Assay for human Norepinephrine Transporter (NET) (AID 2283377);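 also: cell-free membrane protein extracted from CHO cells expressing human NET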
Chain of human Norepinephrine Transporter (NET), SLC6A2 (gene 6530) (P23975 whole entry, looked up): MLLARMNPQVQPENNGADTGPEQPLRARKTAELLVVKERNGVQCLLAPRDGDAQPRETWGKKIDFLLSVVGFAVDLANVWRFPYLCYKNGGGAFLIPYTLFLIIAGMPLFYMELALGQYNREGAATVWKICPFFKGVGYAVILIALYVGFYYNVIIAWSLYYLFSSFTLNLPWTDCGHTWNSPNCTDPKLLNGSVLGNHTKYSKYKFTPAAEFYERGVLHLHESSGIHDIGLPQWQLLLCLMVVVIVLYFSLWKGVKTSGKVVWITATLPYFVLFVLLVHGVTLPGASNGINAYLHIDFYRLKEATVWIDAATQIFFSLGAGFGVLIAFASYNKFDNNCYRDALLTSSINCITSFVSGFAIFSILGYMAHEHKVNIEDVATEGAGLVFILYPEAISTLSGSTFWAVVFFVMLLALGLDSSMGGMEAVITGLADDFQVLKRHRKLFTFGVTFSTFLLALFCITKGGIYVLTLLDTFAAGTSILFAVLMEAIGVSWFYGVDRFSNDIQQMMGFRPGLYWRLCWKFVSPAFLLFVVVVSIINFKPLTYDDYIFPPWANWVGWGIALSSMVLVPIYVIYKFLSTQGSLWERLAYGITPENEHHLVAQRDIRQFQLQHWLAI
Method in brief: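 Radioligand binding to human NET in cell-free CHO-derived protein preparations, read by filter-based scintillation counting 1 hour after dosing. Loss of signal versus DMSO baseline indicated displacement; primary screening in duplicate at 25 uM, actives then titrated.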

[7] = NVS_IC_rCaBTZCHL: NovaScreen (NVS) Ion Channel Assay for Calcium Channel, Type L, Benzothiazepine Site (CaBTZCHL) (AID 2283337)
Method in brief: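 Scintillation counting of filter-bound radioligand gave the read-out, with reduced binding versus DMSO scored as activity. Membranes came from rat cortex and were read 1.5 h after compound addition. Chemicals were screened first in duplicate at 25 uM.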

[8] = target: human Phosphatase and Tensin Homolog (PTEN), PTEN (gene 5728) (UniProt P60484); experiment: NVS_ENZ_hPTEN: NovaScreen (NVS) Enzymatic Assay for human Phosphatase and Tensin Homolog (PTEN) (AID 2283203)
Chain of human Phosphatase and Tensin Homolog (PTEN), PTEN (gene 5728) (P60484 whole entry, looked up): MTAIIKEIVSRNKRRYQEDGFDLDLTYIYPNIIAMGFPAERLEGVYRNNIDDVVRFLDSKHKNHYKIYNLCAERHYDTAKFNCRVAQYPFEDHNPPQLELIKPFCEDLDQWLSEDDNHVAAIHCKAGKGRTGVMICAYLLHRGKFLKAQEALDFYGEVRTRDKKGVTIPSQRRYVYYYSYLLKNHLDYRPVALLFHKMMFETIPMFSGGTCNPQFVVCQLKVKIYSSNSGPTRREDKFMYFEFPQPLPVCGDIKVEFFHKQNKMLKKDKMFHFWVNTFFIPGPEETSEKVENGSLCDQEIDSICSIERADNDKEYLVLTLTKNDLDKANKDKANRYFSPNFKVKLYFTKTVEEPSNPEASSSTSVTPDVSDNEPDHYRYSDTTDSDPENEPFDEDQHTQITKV
Method in brief: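 Cell-free recombinant human PTEN with fluorescent substrate; product separated by electrophoretic mobility shift and read by fluorescence 1 h after dosing. Primary screen in duplicate at 25 uM, actives followed in concentration series versus DMSO.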

[9] = target: mouse Estrogen Receptor alpha (Era), Esr1 (gene 13982) (UniProt P19785); experiment: NVS_NR_mERa: NovaScreen (NVS) Nuclear Receptor Binding Assay for mouse Estrogen Receptor alpha (Era) (AID 2283378);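 also: hit means loss of bound radioligand signal relative to DMSO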
Chain of mouse Estrogen Receptor alpha (Era), Esr1 (gene 13982) (P19785 whole entry, looked up): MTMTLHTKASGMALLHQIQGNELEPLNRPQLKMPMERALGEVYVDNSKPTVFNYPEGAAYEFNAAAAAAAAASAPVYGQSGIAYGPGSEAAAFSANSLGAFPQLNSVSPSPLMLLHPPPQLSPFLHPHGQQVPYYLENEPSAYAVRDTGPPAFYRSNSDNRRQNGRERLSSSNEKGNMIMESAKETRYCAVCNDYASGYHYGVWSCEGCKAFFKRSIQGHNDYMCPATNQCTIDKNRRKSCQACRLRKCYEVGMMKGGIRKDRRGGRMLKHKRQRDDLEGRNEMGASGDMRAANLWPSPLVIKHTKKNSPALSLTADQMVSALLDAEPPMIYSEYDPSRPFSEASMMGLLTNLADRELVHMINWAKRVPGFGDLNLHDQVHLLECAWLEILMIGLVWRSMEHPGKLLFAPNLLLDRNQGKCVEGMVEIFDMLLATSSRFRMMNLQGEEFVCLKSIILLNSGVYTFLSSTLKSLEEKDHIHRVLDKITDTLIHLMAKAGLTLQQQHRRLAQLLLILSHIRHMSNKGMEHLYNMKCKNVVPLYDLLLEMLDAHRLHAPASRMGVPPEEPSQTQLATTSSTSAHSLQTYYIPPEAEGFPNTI
Method in brief: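 Extracted mouse Era incubated with tritiated or iodinated radioligand plus test chemical, 18 h. Bound fraction separated on filters, counted by scintillation. DMSO = negative control/baseline; duplicate single-point at 25 uM, then concentration-response follow-up.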

[10] = target: Estrogen receptor (Homo sapiens) (UniProt P03372); experiment: CCTE_Deisenroth_AIME_384WELL_LUC_Active: CCTE's 384-well Estrogen Receptor Transactivation Assay with AIME metabolic competence (ERTA luciferase; metabolism positive), Deisenroth Lab (AID 2284030)
Chain of Estrogen receptor (Homo sapiens) (P03372 whole entry, looked up): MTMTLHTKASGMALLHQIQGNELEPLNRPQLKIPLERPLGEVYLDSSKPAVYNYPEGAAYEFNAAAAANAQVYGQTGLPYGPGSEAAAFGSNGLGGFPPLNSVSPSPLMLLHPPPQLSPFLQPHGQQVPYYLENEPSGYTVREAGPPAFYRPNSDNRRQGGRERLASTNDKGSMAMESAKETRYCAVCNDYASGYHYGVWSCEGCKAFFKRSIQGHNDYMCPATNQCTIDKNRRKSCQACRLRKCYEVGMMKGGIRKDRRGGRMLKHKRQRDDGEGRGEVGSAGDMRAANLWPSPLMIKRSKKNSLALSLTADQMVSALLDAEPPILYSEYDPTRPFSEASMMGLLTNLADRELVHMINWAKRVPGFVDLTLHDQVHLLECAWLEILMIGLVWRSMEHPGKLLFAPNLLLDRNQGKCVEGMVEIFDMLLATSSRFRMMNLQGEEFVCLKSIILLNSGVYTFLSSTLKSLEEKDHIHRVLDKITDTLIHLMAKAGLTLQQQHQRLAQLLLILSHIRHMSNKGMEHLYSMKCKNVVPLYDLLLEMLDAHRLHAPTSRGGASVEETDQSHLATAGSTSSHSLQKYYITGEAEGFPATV
Method in brief: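 AIME metabolism-positive mode: chemicals 0.002 - 200 uM, 2 h with alginate-bound PB/BNF-induced rat S9 → medium to VM7Luc4E2 ERTA, 24 h → luciferase. Positive fit vs 17beta-estradiol; n=4 typical.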

[11] = target: Estrogen receptor (Homo sapiens) (UniProt P03372); experiment: CCTE_Deisenroth_AIME_384WELL_LUC_Inactive: CCTE's 384-well Estrogen Receptor Transactivation Assay without AIME metabolic competence (ERTA luciferase; metabolism negative), Deisenroth Lab (AID 2284038);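 also: VM7Luc4E2 breast cells given medium preincubated 2 h with S9-free microspheres; hits raise estrogen receptor luciferase signal so potencies reflect agonists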
Method in brief: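 Metabolism-negative mode: chemicals (10-point, 0.002–200 uM) held 2 h with alginate-water microspheres, then conditioned medium applied to VM7Luc4E2 cells for 24 h. Luciferase induction referenced to 17beta-estradiol.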

[12] = target: Estrogen receptor (Homo sapiens) (UniProt P03372); experiment: CCTE_Deisenroth_AIME_384WELL_LUC_Shift: CCTE's 384-well Estrogen Receptor Transactivation Assay with AIME metabolic competence data shift (ERTA luciferase; difference in metabolism positive and negative), Deisenroth Lab (AID 2284041; active = hit-call score of the fitted dose curve at least 0.9, where 1 is the maximum; inactive = score below 0.9;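 also: shift is response with S9 minus without S9 so positive means metabolism raised ER signal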)
Method in brief: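 Here, parent compounds undergo 2 h phase I metabolism by PB/BNF-induced rat S9 before 24 h transactivation in VM7Luc4E2 cells; the curve models S9-positive minus S9-negative response over a 10-point series.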

[13] = target: human Thyroid Receptor Alpha (TRa), THRA (gene 7067) (UniProt P10827); experiment: NVS_NR_hTRa_Antagonist: NovaScreen (NVS) Nuclear Receptor Binding Assay for human Thyroid Receptor Alpha Antagonism (TRa) (AID 2283362);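 also: activity is loss of signal relative to DMSO baseline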
Chain of human Thyroid Receptor Alpha (TRa), THRA (gene 7067) (P10827 whole entry, looked up): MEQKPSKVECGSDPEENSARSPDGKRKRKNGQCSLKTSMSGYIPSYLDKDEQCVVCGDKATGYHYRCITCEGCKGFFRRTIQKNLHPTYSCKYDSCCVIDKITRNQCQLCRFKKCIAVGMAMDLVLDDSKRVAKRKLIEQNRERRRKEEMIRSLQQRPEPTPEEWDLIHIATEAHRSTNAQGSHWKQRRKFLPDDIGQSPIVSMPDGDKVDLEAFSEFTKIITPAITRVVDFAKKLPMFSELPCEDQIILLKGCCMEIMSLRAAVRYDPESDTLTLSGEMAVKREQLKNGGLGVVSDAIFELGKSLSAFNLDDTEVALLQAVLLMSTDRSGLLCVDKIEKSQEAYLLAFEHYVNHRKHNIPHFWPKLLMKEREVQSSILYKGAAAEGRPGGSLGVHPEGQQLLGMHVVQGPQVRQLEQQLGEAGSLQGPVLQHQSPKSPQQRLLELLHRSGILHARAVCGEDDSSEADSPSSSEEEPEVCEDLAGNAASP
Method in brief: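 Extracted protein, cell-free; 1 h incubation after dosing; AlphaLISA chemiluminescence binding readout. DMSO = baseline/neg ctrl; signal loss = activity. Primary: duplicate, 25 uM; secondary: conc. series on actives.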

[14] = CCTE_Shafer_MEA_dev_network_spike_peak: CCTE's Neural Network Formation Assay for Mean Number of Electrodes in Network Spike, Shafer Lab (AID 2284049; active = hit-call score of the fitted dose curve at least 0.9, where 1 is the maximum; inactive = score below 0.9)
Method in brief: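 Continuous 12-day exposure of rat cortical cultures, starting at plating, on MEA plates. Endpoint: electrodes participating in network-spike peaks, AUC across DIV 5–12, DMSO as negative control.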

[15] = IUF_NPC4_neurite_length_120hr: Leibniz Research Institute for Environmental Medicine (IUF) 120-hour Neuronal Morphology Assay for Neurite Length (NPC4) (AID 2284302; active = hit-call score of the fitted dose curve at least 0.9, where 1 is the maximum; inactive = score below 0.9)
Method in brief: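 Human fetal cortex (GW 16-19) neural progenitor spheres, 0.3 mm, were plated on poly-D-lysine/laminin in N2 differentiation medium and exposed from day 0 for 120 h, half-feeding at day 3. Mean TUBB3+ neurite length (µm) came from skeletonized images, relative to DMSO.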

[16] = IUF_NPC4_neurite_area_120hr: Leibniz Research Institute for Environmental Medicine (IUF) 120-hour Neuronal Morphology Assay for Neurite Area (NPC4) (AID 2284305)
Method in brief: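 Human fetal cortex-derived neural progenitor spheres (0.3 mm, GW 16-19) plated on poly-D-lysine/laminin in N2 differentiation medium and exposed from day 0 for 120 h across 7 concentrations plus solvent control. Neurite area is mean pixel area per TUBB3-positive neuron via skeletonization, analysed relative to DMSO.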

[17] = IUF_NPC2-5_cytotoxicity_120hr: Cytotoxicity Assessment at 120 hours in the Leibniz Research Institute for Environmental Medicine (IUF) Neural Progenitor Cell Migration and Differentiation Assay (NPC2-5) (AID 2284307)
Method in brief: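 Sphere plating starts differentiation and exposure together at day 0. Compound solution is half-replaced on day 3. At 120 h, medium supernatant is taken for an LDH membrane-integrity read based on resazurin reduction to resorufin fluorescence.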

[18] = IUF_NPC2-5_cell_number_120hr: Cell Number Assessment at 120 hours in the Leibniz Research Institute for Environmental Medicine (IUF) Neural Progenitor Cell Migration and Differentiation Assay (NPC2-5) (AID 2284308; active = hit-call score of the fitted dose curve at least 0.9, where 1 is the maximum; inactive = score below 0.9;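 also: count of Hoechst-stained nuclei in migration zone around plated human neural progenitor spheres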)
Method in brief: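 hNPC spheres, one per well, PDL/laminin, N2 medium, 37C, 5% CO2. Dosing day 0 → half-medium change with fresh compound day 3 → fix 120 h. Readout: Hoechst+ nuclei count, migration area; 7 concentrations plus solvent control.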

[19] = IUF_NPC2-5_viability_120hr: Viability Assessment at 120 hours in the Leibniz Research Institute for Environmental Medicine (IUF) Neural Progenitor Cell Migration and Differentiation Assay (NPC2-5) (AID 2284312; active = hit-call score of the fitted dose curve at least 0.9, where 1 is the maximum; inactive = score below 0.9)
Method in brief: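 Human fetal (GW 16-19) neural progenitor spheres of 0.3 mm were plated on poly-D-lysine/laminin in N2 differentiation medium and exposed from day 0 for 120 h, with half-medium refresh at day 3. Viability was read as alamar blue resazurin-to-resorufin fluorescence against DMSO.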

[20] = IUF_NPC1_cytotoxicity_72hr: Cytotoxicity Assessment at 72 hours in the Leibniz Research Institute for Environmental Medicine (IUF) Neural Progenitor Cell Proliferation Assay (NPC1) (AID 2284332);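 also: rising LDH signal means more cytotoxicity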
Method in brief: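 Spheres of primary human neural progenitors are plated one per well on day 0 in growth-factor medium and dosed at once. After three days at 37C, supernatant LDH is measured fluorimetrically via resazurin reduction.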

Compound: CC1OC(C)OC(C)O1 (stereo unspecified)
- outcome [1]: inactive
- outcome [2]: inactive

Compound: Nc1ccc(-c2ccc(N)c(N)c2)cc1N
- AC50 [3]: 10.2 µM (active)
- AC50 [1]: 29.1 µM (active)

Compound: CC(C)(C)C(O)C(Oc1ccc(-c2ccccc2)cc1)n1cncn1 (stereo unspecified)
- outcome [4]: inactive
- outcome [5]: inactive
- AC50 [6]: 25 µM (active)

Compound: O=C(O)CCCc1ccc(N(CCCl)CCCl)cc1
- outcome [7]: inactive

Compound: SCc1ccco1
- AC50 [8]: 25 µM (active)

Compound: Oc1ccc(C2(c3ccc(O)cc3)c3ccccc3-c3ccccc32)cc1
- AC50 [9]: 0.432 µM (active)

Compound: O=[N+]([O-])c1cc(C(F)(F)F)c(Cl)c([N+](=O)[O-])c1Cl
- outcome [9]: inactive

Compound: CCCC=NO
- outcome [10]: inactive
- outcome [11]: inactive
- outcome [12]: inactive

Compound: CC1CCCC1.[C-]#[O+].[C-]#[O+].[C-]#[O+].[Mn]
- outcome [13]: inactive
- outcome [14]: inactive

Compound: Cc1ccc(OP(=O)(Oc2ccc(C)cc2)Oc2ccc(C)cc2)cc1 (tested in a mixture with another compound)
- outcome [14]: inactive
- outcome [15]: inactive
- outcome [16]: inactive
- outcome [17]: inactive
- outcome [18]: inactive
- outcome [19]: inactive
- outcome [20]: inactive

Compound: CNC(=N[N+](=O)[O-])NCC1CCOC1 (stereo unspecified)
- outcome [15]: inactive
- outcome [16]: inactive
- outcome [17]: inactive
- outcome [18]: inactive
- outcome [19]: inactive
- outcome [20]: inactive

Compound: O=c1[nH]c(Cl)c(Cl)cc1Cl
- AC50 [2]: 0.631 µM (active)

Compound: CC(=O)/C=C/c1ccccc1
- AC50 [6]: 19.9 µM (active)

Compound: CC(C)COP(=O)(OCC(C)C)OCC(C)C
- outcome [3]: inactive

Compound: Cc1cc(C)c(C2=C(OC(=O)CC(C)(C)C)C3(CCCC3)OC2=O)c(C)c1
- outcome [10]: inactive
- outcome [11]: inactive
- outcome [12]: inactive

Compound: C[C@]12CC[C@H](O)C[C@H]1CC[C@@H]1[C@@H]2C[C@@H](O)[C@]2(C)[C@@H](C3=CC(=O)OC3)CC[C@]12O
- outcome [4]: inactive

Compound: CC(C)CCCCCCCOP(=O)(Oc1ccccc1)Oc1ccccc1
- outcome [15]: inactive
- outcome [16]: inactive
- outcome [17]: inactive
- outcome [18]: inactive
- outcome [19]: inactive
- outcome [20]: inactive

Compound: Cl/C=C\CCl
- outcome [8]: inactive

Compound: O=C(CCl)c1ccccc1
- outcome [13]: inactive

Compound: CC(C)(c1cc(Cl)c(O)c(Cl)c1)c1cc(Cl)c(O)c(Cl)c1
- AC50 [5]: 544 nM (active) and 146 nM (active)

Compound: c1ccc(Nc2ccc3ccccc3c2)cc1
- outcome [7]: inactive
